How the values were obtained:
[1] = molecular target: Serine/threonine-protein kinase MRCK alpha (Homo sapiens) (UniProt Q5VT25); conditions: at 0.1 µM
[2] = molecular target: Serine/threonine-protein kinase MRCK alpha (Homo sapiens) (UniProt Q5VT25); conditions: at 1 µM
[3] = molecular target: Serine/threonine-protein kinase MRCK beta (Homo sapiens) (UniProt Q9Y5S2); conditions: at 0.1 µM
[4] = molecular target: Serine/threonine-protein kinase MRCK beta (Homo sapiens) (UniProt Q9Y5S2); conditions: at 1 µM
[5] = molecular target: Ribosomal protein S6 kinase alpha-5 (Homo sapiens) (UniProt O75582); conditions: at 0.1 µM
[6] = molecular target: Ribosomal protein S6 kinase alpha-5 (Homo sapiens) (UniProt O75582); conditions: at 1 µM
[7] = molecular target: Ribosomal protein S6 kinase alpha-4 (Homo sapiens) (UniProt O75676); conditions: at 0.1 µM
[8] = molecular target: Ribosomal protein S6 kinase alpha-4 (Homo sapiens) (UniProt O75676); conditions: at 1 µM
[9] = molecular target: Ribosomal protein S6 kinase beta-1 (Homo sapiens) (UniProt P23443); conditions: at 0.1 µM
[10] = molecular target: Ribosomal protein S6 kinase beta-1 (Homo sapiens) (UniProt P23443); conditions: at 1 µM

Chain of Serine/threonine-protein kinase MRCK alpha (Homo sapiens) (Q5VT25 whole entry): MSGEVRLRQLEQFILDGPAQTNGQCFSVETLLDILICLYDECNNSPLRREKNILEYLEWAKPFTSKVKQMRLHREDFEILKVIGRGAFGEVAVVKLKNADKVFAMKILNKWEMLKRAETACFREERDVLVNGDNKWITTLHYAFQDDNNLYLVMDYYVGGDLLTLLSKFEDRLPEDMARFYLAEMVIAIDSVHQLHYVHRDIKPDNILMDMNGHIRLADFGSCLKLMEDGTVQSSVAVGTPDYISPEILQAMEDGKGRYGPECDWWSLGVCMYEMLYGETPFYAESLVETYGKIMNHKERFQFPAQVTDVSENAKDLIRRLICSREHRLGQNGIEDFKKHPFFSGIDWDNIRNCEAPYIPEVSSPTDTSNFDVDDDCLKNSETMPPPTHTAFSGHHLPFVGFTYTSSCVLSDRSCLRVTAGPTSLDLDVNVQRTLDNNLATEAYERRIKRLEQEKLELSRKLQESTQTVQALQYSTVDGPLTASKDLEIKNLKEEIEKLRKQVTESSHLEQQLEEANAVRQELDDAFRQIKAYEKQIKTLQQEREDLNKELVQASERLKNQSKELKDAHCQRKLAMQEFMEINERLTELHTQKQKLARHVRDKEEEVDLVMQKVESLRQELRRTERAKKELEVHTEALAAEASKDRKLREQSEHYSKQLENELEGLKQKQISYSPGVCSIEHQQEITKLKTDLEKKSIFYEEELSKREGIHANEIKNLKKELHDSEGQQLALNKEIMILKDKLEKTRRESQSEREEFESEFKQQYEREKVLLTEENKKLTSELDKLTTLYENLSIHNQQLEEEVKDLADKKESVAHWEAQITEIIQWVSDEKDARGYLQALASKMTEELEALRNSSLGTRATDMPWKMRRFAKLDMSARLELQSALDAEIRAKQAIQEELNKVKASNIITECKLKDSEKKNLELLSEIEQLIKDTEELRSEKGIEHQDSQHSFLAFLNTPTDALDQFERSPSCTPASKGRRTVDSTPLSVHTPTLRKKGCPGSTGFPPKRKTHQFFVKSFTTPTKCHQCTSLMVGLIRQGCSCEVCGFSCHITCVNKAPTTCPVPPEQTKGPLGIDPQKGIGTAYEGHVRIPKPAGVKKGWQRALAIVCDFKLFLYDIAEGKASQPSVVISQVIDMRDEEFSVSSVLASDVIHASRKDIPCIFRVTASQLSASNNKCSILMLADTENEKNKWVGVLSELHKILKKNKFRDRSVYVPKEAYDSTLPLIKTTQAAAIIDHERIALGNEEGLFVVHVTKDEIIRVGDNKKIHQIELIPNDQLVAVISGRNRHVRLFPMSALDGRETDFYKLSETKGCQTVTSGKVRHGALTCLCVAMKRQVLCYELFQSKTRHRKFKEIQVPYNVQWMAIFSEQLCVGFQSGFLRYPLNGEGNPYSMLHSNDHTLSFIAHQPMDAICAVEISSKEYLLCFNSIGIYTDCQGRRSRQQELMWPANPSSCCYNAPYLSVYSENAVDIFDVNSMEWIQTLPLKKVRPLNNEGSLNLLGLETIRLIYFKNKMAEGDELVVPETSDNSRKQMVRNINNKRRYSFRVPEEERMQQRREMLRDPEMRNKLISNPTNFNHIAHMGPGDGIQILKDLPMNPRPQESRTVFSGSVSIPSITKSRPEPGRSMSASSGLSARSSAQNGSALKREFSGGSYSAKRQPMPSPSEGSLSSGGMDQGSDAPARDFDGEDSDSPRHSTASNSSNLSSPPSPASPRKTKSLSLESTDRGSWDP
Chain of Ribosomal protein S6 kinase alpha-4 (Homo sapiens) (O75676 whole entry, looked up): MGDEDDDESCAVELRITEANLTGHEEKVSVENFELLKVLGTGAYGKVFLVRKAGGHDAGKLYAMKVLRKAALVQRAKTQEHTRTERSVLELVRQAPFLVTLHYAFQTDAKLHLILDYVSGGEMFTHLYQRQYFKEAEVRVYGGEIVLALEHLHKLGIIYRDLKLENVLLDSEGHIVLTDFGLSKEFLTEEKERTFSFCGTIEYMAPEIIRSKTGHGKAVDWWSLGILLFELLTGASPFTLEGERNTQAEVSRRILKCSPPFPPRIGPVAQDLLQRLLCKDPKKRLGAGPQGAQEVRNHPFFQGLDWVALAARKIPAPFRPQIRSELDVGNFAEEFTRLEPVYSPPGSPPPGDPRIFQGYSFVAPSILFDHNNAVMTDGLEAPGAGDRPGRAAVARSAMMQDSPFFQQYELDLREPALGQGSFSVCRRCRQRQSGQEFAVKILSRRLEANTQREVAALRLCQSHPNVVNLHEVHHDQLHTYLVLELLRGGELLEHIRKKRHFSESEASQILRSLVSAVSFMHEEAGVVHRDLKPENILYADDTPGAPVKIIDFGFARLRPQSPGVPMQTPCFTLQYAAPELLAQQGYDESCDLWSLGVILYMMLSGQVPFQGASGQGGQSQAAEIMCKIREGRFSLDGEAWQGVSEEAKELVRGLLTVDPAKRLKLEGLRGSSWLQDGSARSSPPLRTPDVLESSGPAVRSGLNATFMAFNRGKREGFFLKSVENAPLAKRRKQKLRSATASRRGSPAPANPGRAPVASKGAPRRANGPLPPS
Chain of Serine/threonine-protein kinase MRCK beta (Homo sapiens) (Q9Y5S2 whole entry): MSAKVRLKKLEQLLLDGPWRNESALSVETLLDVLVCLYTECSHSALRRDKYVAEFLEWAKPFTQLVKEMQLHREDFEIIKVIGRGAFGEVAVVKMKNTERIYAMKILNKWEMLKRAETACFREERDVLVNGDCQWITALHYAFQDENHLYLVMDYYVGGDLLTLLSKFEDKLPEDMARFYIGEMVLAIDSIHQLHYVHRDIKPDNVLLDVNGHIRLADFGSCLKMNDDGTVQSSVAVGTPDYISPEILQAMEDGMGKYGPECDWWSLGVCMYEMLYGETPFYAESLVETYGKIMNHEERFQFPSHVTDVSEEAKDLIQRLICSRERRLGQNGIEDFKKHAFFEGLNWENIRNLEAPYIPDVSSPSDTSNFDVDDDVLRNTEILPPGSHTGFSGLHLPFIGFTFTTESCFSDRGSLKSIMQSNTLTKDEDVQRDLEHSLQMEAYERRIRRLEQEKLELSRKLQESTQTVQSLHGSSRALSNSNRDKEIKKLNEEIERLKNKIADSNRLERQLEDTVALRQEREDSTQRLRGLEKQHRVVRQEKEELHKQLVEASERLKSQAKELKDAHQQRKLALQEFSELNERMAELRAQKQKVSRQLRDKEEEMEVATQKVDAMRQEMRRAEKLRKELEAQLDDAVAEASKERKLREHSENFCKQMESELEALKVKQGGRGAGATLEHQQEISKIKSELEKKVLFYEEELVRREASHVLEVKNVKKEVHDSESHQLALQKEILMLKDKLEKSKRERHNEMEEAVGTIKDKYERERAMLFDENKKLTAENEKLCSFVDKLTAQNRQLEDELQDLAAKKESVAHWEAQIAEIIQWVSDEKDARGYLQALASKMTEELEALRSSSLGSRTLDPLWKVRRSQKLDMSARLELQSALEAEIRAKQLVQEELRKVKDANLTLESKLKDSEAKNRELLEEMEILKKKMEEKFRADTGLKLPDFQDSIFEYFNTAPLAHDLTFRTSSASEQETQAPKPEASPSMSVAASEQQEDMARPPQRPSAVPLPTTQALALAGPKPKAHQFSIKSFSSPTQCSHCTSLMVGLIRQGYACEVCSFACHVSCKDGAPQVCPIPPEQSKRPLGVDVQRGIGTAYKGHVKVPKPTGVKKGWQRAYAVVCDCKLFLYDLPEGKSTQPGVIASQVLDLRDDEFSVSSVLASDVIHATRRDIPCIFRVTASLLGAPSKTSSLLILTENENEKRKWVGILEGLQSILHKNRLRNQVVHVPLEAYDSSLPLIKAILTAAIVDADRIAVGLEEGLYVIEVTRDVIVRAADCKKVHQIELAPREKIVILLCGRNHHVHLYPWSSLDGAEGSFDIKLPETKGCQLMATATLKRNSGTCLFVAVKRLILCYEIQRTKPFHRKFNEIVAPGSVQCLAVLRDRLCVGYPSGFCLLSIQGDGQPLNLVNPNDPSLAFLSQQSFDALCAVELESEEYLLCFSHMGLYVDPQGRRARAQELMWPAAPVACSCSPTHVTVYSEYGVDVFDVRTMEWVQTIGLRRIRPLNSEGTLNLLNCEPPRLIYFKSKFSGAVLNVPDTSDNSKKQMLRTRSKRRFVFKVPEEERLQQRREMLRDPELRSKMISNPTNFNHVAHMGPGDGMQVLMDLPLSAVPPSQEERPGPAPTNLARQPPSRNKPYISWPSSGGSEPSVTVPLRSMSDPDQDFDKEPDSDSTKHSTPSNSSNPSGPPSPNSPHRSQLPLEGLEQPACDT
Chain of Ribosomal protein S6 kinase alpha-5 (Homo sapiens) (O75582 whole entry, looked up): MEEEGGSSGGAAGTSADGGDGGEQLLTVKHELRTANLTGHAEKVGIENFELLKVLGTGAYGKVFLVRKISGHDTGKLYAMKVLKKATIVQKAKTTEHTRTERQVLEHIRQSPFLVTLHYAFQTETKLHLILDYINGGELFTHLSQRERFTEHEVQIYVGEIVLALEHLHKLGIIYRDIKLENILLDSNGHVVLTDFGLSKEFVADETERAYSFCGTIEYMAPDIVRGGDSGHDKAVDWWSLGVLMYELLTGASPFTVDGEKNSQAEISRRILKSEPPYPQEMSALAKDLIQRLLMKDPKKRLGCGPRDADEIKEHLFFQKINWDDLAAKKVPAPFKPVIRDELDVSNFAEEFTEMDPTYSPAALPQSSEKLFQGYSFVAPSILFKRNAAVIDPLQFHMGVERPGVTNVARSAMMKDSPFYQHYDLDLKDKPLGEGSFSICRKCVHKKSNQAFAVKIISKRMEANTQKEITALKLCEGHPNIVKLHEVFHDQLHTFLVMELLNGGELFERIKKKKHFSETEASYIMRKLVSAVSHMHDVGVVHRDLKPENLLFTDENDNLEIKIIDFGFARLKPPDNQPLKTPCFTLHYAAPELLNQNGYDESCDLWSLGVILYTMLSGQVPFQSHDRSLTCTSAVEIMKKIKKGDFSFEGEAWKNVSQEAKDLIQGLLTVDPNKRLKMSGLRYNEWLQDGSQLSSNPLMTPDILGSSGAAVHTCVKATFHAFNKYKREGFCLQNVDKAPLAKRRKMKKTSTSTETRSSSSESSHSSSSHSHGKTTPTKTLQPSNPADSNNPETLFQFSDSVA

Row | SMILES | inhibition [1] | inhibition [2] | inhibition [3] | inhibition [4] | inhibition [5] | inhibition [6] | inhibition [7] | inhibition [8] | inhibition [9] | inhibition [10]
1 | COc1cc2ncnc(Nc3ccc4c(cnn4Cc4ccccc4)c3)c2cc1OC | 1.92% | 0.94% | -0.95% | -0.76% | 7.1% | 7.6% | 1.21% | 2.89% | 0.98% | 1.35%
2 | NS(=O)(=O)c1ccc(NC=C2C(=O)Nc3ccc4ncsc4c32)cc1 | 3.96% | 20.5% | 5.03% | 15.4% | 11% | 23.1% | 28.8% | 63.9% | 5.33% | 25.6%
3 | Nc1ccc(C#Cc2cncnc2Nc2ccc(OCc3cccc(F)c3)c(Cl)c2)cc1 | -1.73% | 0.19% | 1.04% | 1.18% | 1.3% | -0.19% | 1.93% | 3.14% | 0.9% | 0.85%
4 | CN(C)C(=O)O[C@H]1CN[C@H](C#Cc2cc3ncnc(Nc4ccc(OCc5cccc(F)c5)c(Cl)c4)c3s2)C1 | -0.3% | -0.73% | 0.58% | 2.77% | 2.4% | 4.95% | 0.06% | 4.03% | 0.89% | 2.08%
5 | COc1cccc(-n2ncc3c(N/N=C/c4ccc(S(C)(=O)=O)cc4)ncnc32)c1 | -0.29% | -0.45% | 0.04% | 0.16% | -1.19% | -0.55% | 1.78% | 2.04% | 1.23% | 5.85%
6 | COc1cccc(-n2ncc3c(N/N=C/c4ccc(C)cc4)ncnc32)c1 | 4.17% | 5.98% | 1.06% | 1.73% | -3.87% | -2.7% | 3.45% | 5.55% | 2.62% | 3.95%
7 | CN(C)C(=O)O[C@@H]1CN[C@@H](C#Cc2cc3ncnc(Nc4ccc(OCc5cccc(F)c5)c(Cl)c4)c3s2)C1 | 0.14% | 1.14% | -0.75% | 0.85% | 0.39% | 2.9% | -1.34% | 2.41% | 0.37% | 1.14%
8 | O=C1Nc2ccc(-c3cccnc3)cc2C1=Cc1cc(Br)c(O)c(Br)c1 | 0.24% | -0.62% | 0.92% | 1.01% | 3.3% | 3.39% | 0.89% | 2.67% | 2.32% | 2.15%
9 | CCOc1nccc2c1nc(-c1nonc1N)n2CC | 2.25% | 5.56% | 1.28% | 2.92% | 13.2% | 45.4% | 6.75% | 27.6% | 13.4% | 56.5%
10 | CCS(=O)(=O)c1ccc(OC)c(Nc2nccc(N(C)c3ccc4c(C)n[nH]c4c3)n2)c1 | -4.24% | -2.48% | 0.97% | 0.83% | 4.1% | 1.28% | 2.02% | 0.35% | 0.02% | 1.3%
11 | CCn1c(-c2nonc2N)nc2ccc(F)cc21 | -0.42% | 3.28% | -0.61% | 1.2% | 7.13% | 21.2% | 3.5% | 10.8% | 3.92% | 28.4%
12 | CCCN1CCCC(c2ccc(Nc3nc(Nc4cc(F)ccc4C(N)=O)c4cc[nH]c4n3)c(OC)c2)C1 (stereo not given) | 1.76% | 17.9% | 1.55% | 13% | 4.88% | 5.31% | 1.64% | 7.01% | 1.93% | 4.24%
13 | NS(=O)(=O)c1ccc(N/N=C2\C(=O)Nc3ccc(Cl)cc32)cc1 | -0.18% | 2.52% | 0.03% | 0.67% | -2.92% | -0.64% | 2.66% | 5.77% | 1.75% | 2.32%
14 | Cc1ccc2c(-c3ccnc(Nc4cccc(C(F)(F)F)c4)n3)c(-c3ccccc3)nn2n1 | 1.06% | 5.98% | 0.83% | 1.46% | -3.38% | -4.64% | 2.52% | 3.99% | 2.1% | 2.71%
15 | COc1ccc(-c2nn3ncccc3c2-c2ccnc(Nc3cccc(C(F)(F)F)c3)n2)cc1 | -3.04% | 1.22% | 0.66% | -0.13% | 1.92% | -0.09% | 2.61% | 1.73% | 1.77% | 0.85%
16 | COc1cccc(-n2nc(C)c3c(N/N=C(\C)c4ccncc4)ncnc32)c1 | 1.87% | -2.42% | 0.02% | -0.47% | 0.18% | -0.52% | 0.44% | 0.3% | 0.29% | -0.38%
17 | Oc1cccc(-c2nc(-c3ccccc3)[nH]c2-c2ccncc2)c1 | -0.93% | 2.63% | -0.32% | 0.92% | 3.05% | 4.64% | 1.9% | 3.89% | 1.55% | 6.44%

Source: ChEMBL document CHEMBL1961873, “Compounds: GSK PKIS; Assays: Nanosyn kinase panel” (2012)
